Source: PubChem BioAssay AID1053125 (Broad Institute, 2014)
Results with a measured potency or affinity are listed apart. Calls of active or inactive are those of the source.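 How the source made its calls: active means viability loss whose fitted half-maximal concentration is at most twice the top valid tested dose; inconclusive means flat curve with 30 to 70% loss, or poor fit; inactive means the rest.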

experiment: viability loss in HepG2 liver cells – cell-based, ATP luminescence, cherry-pick, set 6, cytotoxicity control, dose response (AID 1053125); details: ATP luminescence (CellTiter-Glo), 72 h; series mostly up to 26 µM;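 further: negative values mean loss of viability signal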

Row | Compound | outcome
1 | CCN(CC)CCCNc1nc(C)cc(COC)c1C#N | inactive
2 | O=C(NNc1cc(N2CCCC2)nc(N2CCCC2)n1)c1ccc([N+](=O)[O-])cc1 | inactive
3 | Cc1ccc(-n2c(C)cc(/C=N/NC(=O)Cn3c4ccccc4c(=O)c4ccccc43)c2C)cc1 | inactive
4 | CCOC(=O)c1c2ccc(OCC(=O)NN)cc2n2ccccc12 | inactive
5 | CC(C)N1CCc2c(sc(NC(=O)Cc3ccccc3)c2C#N)C1 | inactive
6 | Cc1ccc(S(=O)(=O)c2cc3c(=O)n4ccccc4nc3n(C)c2=N)cc1 | inactive
7 | NC(=O)c1cc([N+](=O)[O-])ccc1NCc1cccnc1 | inactive
8 | CCCOc1c(Br)cc(C2C3=C(CCCC3=O)N(C)C3=C2C(=O)CCC3)cc1OC | inactive
9 | N=c1c(C(=O)NCC2CCCO2)cc2c(=O)n3ccccc3nc2n1Cc1ccc(Cl)cc1 (configuration not stated) | inactive
10 | O=C1c2ccccc2S(=O)(=O)c2cc(N3CCC(C(=O)N4CCCCC4)CC3)ccc21 | inactive
11 | O=C(c1ccc(F)cc1)C1CCN(C(=O)Nc2ccccc2Cl)CC1 | inactive
12 | CCC(=O)NCCCNc1nc2c(C)cccc2cc1C#N | inactive
13 | Cc1ccc(S(=O)(=O)Nc2ccc(Nc3ccccc3)cc2)cc1 | inactive
14 | CCOC(=O)C1=CN(CC2CCCO2)C=C(C(=O)OCC)C1c1ccccc1C(F)(F)F (configuration not stated) | inactive
15 | O=c1oc2c(CN3CCN(CCO)CC3)c(O)ccc2cc1-c1ccccn1 | inactive
16 | N#Cc1c(NCCCO)nc(NCc2ccccc2)c2c1CCN(Cc1ccccc1)C2 | inactive
17 | O=[N+]([O-])c1cccc(Nc2c3ccccc3nc3ccccc23)c1 | inactive
